Data from the supplement of paper PMC12494721.
Where a name gives a salt, the structure may show the parent alone.

Assays:
Conditions in all cases: incubation time: 27 h, anaerobic, 37 °C;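 for the amine columns active = adjusted P below 0.05 in both replicates with a change the same way and a mean fold change under 0.8 or over 1.25; inactive = the rest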
[1] = tested on: Clostridium sporogenes DSM 1664; experiment: growth (OD595) fold change vs plate DMSO controls (fold change (ratio)); higher = more growth
In short: (§1)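 Each value is the mean of 2 biological replicates, and fold changes above 1.5 were set to NA. The underlying readings were taken at 595 nm from shaken anaerobic mGAM cultures in 96-well plates after 27 h at 37 °C. They were blank-subtracted, corrected for compound background using 20 µM compound solutions in water, and converted to OD with a calibration factor of 5. Growth is the fold change relative to the median of the plate DMSO controls.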

[2] = tested on: Escherichia coli IAI1; experiment: as above
In short: as §1

[3] = tested on: Klebsiella aerogenes DSM 30053; experiment: as above
In short: as §1

[4] = tested on: Ruminococcus gnavus DSM 108212; experiment: as above
In short: as §1

[5] = tested on: Klebsiella aerogenes DSM 30053; experiment: fold change of Histamine concentration vs plate DMSO controls (fold change (ratio)); higher = more amine produced, active = hit call of the paper (significant change in both replicates, either direction)
In short: (§2)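 Using LC–triple-quadrupole MS with dynamic MRM, amines were quantified against external calibration curves and corrected for drift within each batch. Samples were whole anaerobic mGAM cultures of four gut strains, grown 27 h at 37 °C from OD 0.1 before 1:1 dilution, extracted with cold acetonitrile/methanol containing 0.1% formic acid and centrifuged. Compounds were present at 20 µM final (sweeteners at 50 µM final). The numbers are fold changes versus plate DMSO controls, each the mean of 2 biological replicates.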

[6] = tested on: Clostridium sporogenes DSM 1664; experiment: fold change of Tryptamine concentration vs plate DMSO controls (fold change (ratio)); higher = more amine produced, active = hit call of the paper (significant change in both replicates, either direction)
In short: as §2

[7] = tested on: Ruminococcus gnavus DSM 108212; experiment: as above
In short: as §2

[8] = tested on: Escherichia coli IAI1; experiment: fold change of Putrescine concentration vs plate DMSO controls (fold change (ratio)); higher = more amine produced, active = hit call of the paper (significant change in both replicates, either direction)
In short: as §2

[9] = tested on: Klebsiella aerogenes DSM 30053; experiment: as above
In short: as §2

[10] = tested on: Escherichia coli IAI1; experiment: fold change of Cadaverine concentration vs plate DMSO controls (fold change (ratio)); higher = more amine produced, active = hit call of the paper (significant change in both replicates, either direction)
In short: as §2

[11] = tested on: Klebsiella aerogenes DSM 30053; experiment: as above
In short: as §2

[12] = tested on: Ruminococcus gnavus DSM 108212; experiment: fold change of 2-Phenylethylamine concentration vs plate DMSO controls (fold change (ratio)); higher = more amine produced, active = hit call of the paper (significant change in both replicates, either direction)
In short: as §2

| SMILES | growth [1] | growth [2] | growth [3] | growth [4] | fold change of Histamine concentration [5] | fold change of Tryptamine concentration [6] | fold change of Tryptamine concentration [7] | fold change of Putrescine concentration [8] | fold change of Putrescine concentration [9] | fold change of Cadaverine concentration [10] | fold change of Cadaverine concentration [11] | fold change of 2-Phenylethylamine concentration [12] |
| --- | --- | --- | --- | --- | --- | --- | --- | --- | --- | --- | --- | --- |
| CCCC(=O)Nc1ccc(OCC(O)CNC(C)C)c(C(C)=O)c1 (centres undefined) [Acebutolol hydrochloride] (20 µM) | 0.937 | 0.989 | 0.971 | 0.781 | 1.06 (inactive) | 1.03 (inactive) | 1.03 (inactive) | 0.996 (inactive) | 1.01 (inactive) | 0.958 (inactive) | 0.99 (inactive) | 0.985 (inactive) |
| CC(=O)O[C@]1(C(C)=O)CC[C@H]2[C@@H]3C=C(C)C4=CC(=O)CC[C@]4(C)[C@H]3CC[C@@]21C [Megestrol acetate] (20 µM) | 1.03 | 1.1 | 0.998 | 1.07 | 0.981 (inactive) | 1.05 (inactive) | 1.04 (inactive) | 1.2 (inactive) | 0.971 (inactive) | 0.982 (inactive) | 1.01 (inactive) | 1.04 (inactive) |
| CC(=O)NC[C@H]1CN(c2ccc(N3CCOCC3)c(F)c2)C(=O)O1 [Linezolid] (20 µM) | 0 | 0.788 | 0.985 | 0.196 | 0.819 (inactive) | 0.0335 (active) | 0.112 (active) | 0.59 (active) | 1 (inactive) | 0.777 (active) | 1 (inactive) | 0.119 (active) |
| O=C(CO)[C@@H](O)[C@H](O)[C@H](O)CO [D(-) Fructose] (50 µM) | 1.01 | 1.02 | 0.988 | 0.986 | 0.994 (inactive) | 0.929 (inactive) | 0.925 (inactive) | 1.04 (inactive) | 0.987 (inactive) | 1.07 (inactive) | 0.981 (inactive) | 0.919 (inactive) |
| OCCN1CCN(CCCN2c3ccccc3C=Cc3ccccc32)CC1 [Opipramol dihydrochloride] (20 µM) | 1.12 | 0.948 | 0.983 | 0.902 | 1.03 (inactive) | 1.07 (inactive) | 1.02 (inactive) | 0.888 (inactive) | 0.994 (inactive) | 1.04 (inactive) | 0.98 (inactive) | 1.02 (inactive) |
| CN(CCOc1ccc(CC2SC(=O)NC2=O)cc1)c1ccccn1 (centres undefined) [Rosiglitazone hydrochloride] (20 µM) | 1.05 | 1.15 | 0.983 | 1.05 | 0.998 (inactive) | 1.06 (inactive) | 1.08 (inactive) | 1.17 (inactive) | 0.993 (inactive) | 0.926 (inactive) | 1.03 (inactive) | 1.12 (inactive) |
| C=C1C[C@@]23CC[C@H]4[C@@](C)(CCC[C@@]4(C)C(=O)O[C@@H]4O[C@H](CO)[C@@H](O)[C@H](O)[C@H]4O)[C@@H]2CC[C@]1(O[C@@H]1O[C@H](CO)[C@@H](O)[C@H](O)[C@H]1O)C3 [Rubusoside] (50 µM) | 1.1 | 1 | 0.969 | 1.01 | 1.01 (inactive) | 1 (inactive) | 0.989 (inactive) | 1.05 (inactive) | 1.01 (inactive) | 1.02 (inactive) | 0.991 (inactive) | 0.981 (inactive) |
| CN1CCN(CCCN2c3ccccc3Sc3ccc(C(F)(F)F)cc32)CC1 [Trifluoperazine dihydrochloride] (20 µM) | 1.25 | 1.08 | 1.05 | 0.968 | 0.886 (inactive) | 1.06 (inactive) | 0.93 (inactive) | 1.04 (inactive) | 0.955 (inactive) | 1.05 (inactive) | 1.03 (inactive) | 0.964 (inactive) |
| Nc1ccn([C@H]2CC[C@@H](CO)O2)c(=O)n1 [Zalcitabine] (20 µM) | 1.05 | 1.04 | 0.995 | 0.997 | 1.03 (inactive) | 1.02 (inactive) | 1.04 (inactive) | 1.09 (inactive) | 0.978 (inactive) | 0.975 (inactive) | 0.997 (inactive) | 1.02 (inactive) |
| COc1cc(N)cn[n+]1-c1ccccc1 [Amezinium metilsulfate] (20 µM) | 1.05 | 1.04 | 1.08 | 1.07 | 0.987 (inactive) | 1.05 (inactive) | 1.06 (inactive) | 0.969 (inactive) | 0.98 (inactive) | 1.02 (inactive) | 0.995 (inactive) | 1.11 (inactive) |
| Nc1ccc(S(=O)(=O)Nc2ccccn2)cc1 [Sulfapyridine] (20 µM) | 0.891 | 1.06 | 1.04 | 1.03 | 1.05 (inactive) | 0.998 (inactive) | 1.02 (inactive) | 1.01 (inactive) | 1 (inactive) | 0.955 (inactive) | 0.994 (inactive) | 1.03 (inactive) |
| COC(=O)[C@H](c1ccccc1Cl)N1CCc2sccc2C1 [Clopidogrel] (20 µM) | 1.01 | 1.25 | 0.982 | 0.969 | 1.06 (inactive) | 0.986 (inactive) | 0.963 (inactive) | 1.23 (inactive) | 1.02 (inactive) | 0.975 (inactive) | 0.996 (inactive) | 0.941 (inactive) |
